# Source: PubChem BioAssay
# Assay: probe aInhba binding on compound microarray – biochemical, small-molecule microarray, 635/667 nm fluorescence, primary screen (AID 1148);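 further: score merges 667nm spot fluorescence with signal-to-noise for antibody binding to printed compounds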
# Details: higher = more signal
row,Structure (SMILES),composite z-score
1,COC(=O)c1c(CC[C@@H](CO)NC(=O)N2CCC[C@H]2Cn2cc(-c3ccccn3)nn2)oc(C(C)=O)c1C(=O)OC,-0.0178
2,C=CCN1C(=O)[C@]2(O[C@H](CCO)[C@@H]([Si](C)(C)c3ccc(OC)cc3)[C@@H]2C)c2cc(N3C(=O)c4cccc5cccc3c45)ccc21,0.0214
3,O=C(NCc1ccccc1)[C@@]1(CCS(=O)(=O)c2ccccc2)N=C(c2ccc(OCCCO)cc2)O[C@H]1c1ccccc1,0.212
4,CC(C)C(=C=CC[C@@H](O)c1ccccc1OCCO)CCO,-0.016
5,O=C(NCC(F)(F)F)[C@@H]1c2ccccc2C(=O)N(C2CCCCC2)[C@H]1c1ccc(CO)cc1,-0.0422
6,CN1C(=O)C2C=CC(C(O)c3cccs3)N(Nc3ccccc3)C2C1=O (centres undefined),0.406
7,COc1cc2c(cc1O)C(C1CC1)N(Cc1cc3c(cc1Br)OCO3)CC2 (centres undefined),-0.179
8,COCCOC(=O)N1C(=O)[C@@]2(c3cc(C#CCCO)ccc31)[C@H](c1ccc(OCCO)cc1)N1[C@H](c3ccccc3)[C@H](c3ccccc3)OC(=O)[C@H]1[C@@H]2C(=O)N1CCN(c2ncccn2)CC1,0.0947
9,O=C1O[C@H](c2ccccc2)[C@H](c2ccccc2)N2[C@H]1[C@@H](C(=O)NC[C@H](O)c1ccccc1)[C@]1(C(=O)Nc3ccccc31)[C@H]2c1ccc(OCCO)cc1,-0.0044
10,O=C1c2ccccc2[C@](Cc2ccccc2I)(C(=O)NC2CC2)[C@H](c2ccc(CO)cc2)N1C1CCCCC1,0.306
11,CC(=O)NCCCC[C@@H]1NC(=O)[C@@H]2C[C@H](C(=O)NCCCCCCNC(=O)CS)[C@H](c3cccc(OCCO)c3)N2C1=O,-0.179
12,COCCOC(=O)N1C(=O)[C@@]2(c3cc(C#CC4=CCCCC4)ccc31)[C@H](C(=O)N1CCc3cc(OC)c(OC)cc3C1)[C@H]1C(=O)O[C@H](c3ccccc3)[C@H](c3ccccc3)N1[C@@H]2c1ccc(OCCO)cc1,0.0649
13,COCCOC(=O)N1C(=O)[C@@]2(c3cc(C#CC4=CCCCC4)ccc31)[C@H](C(=O)Nc1nc3ccccc3s1)[C@H]1C(=O)O[C@H](c3ccccc3)[C@H](c3ccccc3)N1[C@@H]2c1ccccc1OCCO,0.973
14,COc1ccc(C(O)C2C=CC3C(=O)N(c4ccccc4)C(=O)C3N2Nc2ccc(C(C)C)cc2)cc1OCc1ccccc1 (centres undefined),0.341
